Hits are enriched below; roughly 19% of the tested compounds scored in any of these assays.
IL-1B inflam inh: inhibitors of inflammasome signaling (IL-1 beta secretion); AID 743279; THP-1 LPS/ATP IL-1B secretion, AlphaLISA, 16 h; active compounds read low; hit rate 4.7% among 360,000; activity change, % at 57.5 µM; in the data active = activity change below about -50%; inconclusive = mostly about -30% to -49%
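THP-1 cells pretreated 1 hr with compounds (up to 57.5 uM final), then stimulated with LPS (250 ng/mL final) plus ATP (1.25 mM final); secreted IL-1B measured by AlphaLISA after 16 hr, decreased signal indicating inhibition.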
TDP1 block: blocks human tyrosyl-DNA phosphodiesterase 1; hit rate 0.28% among 350,000; AID 485290; recombinant TDP1, AlphaScreen DNA substrate cleavage; Potency, µM (highest dose often 130 µM), inactives show top-dose activity change, negative = inhibition, hits mostly inhibitors; also: potency is read from the fitted curve at half-maximal effect; nearly all actives have a fitted effect of over 40% in size
Target sequence (Q9NUW8 whole entry, looked up): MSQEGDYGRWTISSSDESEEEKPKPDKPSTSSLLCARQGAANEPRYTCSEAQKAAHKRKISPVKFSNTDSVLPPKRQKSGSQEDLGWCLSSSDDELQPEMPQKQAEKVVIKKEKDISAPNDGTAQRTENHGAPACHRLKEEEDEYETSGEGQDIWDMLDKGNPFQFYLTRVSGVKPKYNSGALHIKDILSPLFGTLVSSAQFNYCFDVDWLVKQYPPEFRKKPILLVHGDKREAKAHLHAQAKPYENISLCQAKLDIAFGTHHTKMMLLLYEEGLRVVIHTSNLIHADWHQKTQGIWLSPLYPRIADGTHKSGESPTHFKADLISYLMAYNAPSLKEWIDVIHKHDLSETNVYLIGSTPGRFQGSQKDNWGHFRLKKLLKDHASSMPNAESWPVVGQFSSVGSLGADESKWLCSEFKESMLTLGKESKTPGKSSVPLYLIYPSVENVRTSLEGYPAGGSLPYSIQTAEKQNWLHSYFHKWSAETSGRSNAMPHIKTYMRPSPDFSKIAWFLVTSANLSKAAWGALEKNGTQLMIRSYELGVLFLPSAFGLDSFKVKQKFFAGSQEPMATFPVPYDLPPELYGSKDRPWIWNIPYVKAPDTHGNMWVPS
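Signal: AlphaScreen proximity between streptavidin donor and anti-FITC acceptor beads on intact substrate. Reaction: Tdp1 1 nM, substrate 15 nM final, 5 min RT after 15 min compound preincubation.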
Giardia killer: kills Giardia lamblia | Giardia lamblia trophozoite viability | activity change, % at 7.66 µM, hits read low | hit rate 0.15% among 340,000 | AID 540267; in the data active = activity change below about -80%; inconclusive = between about -30% and that limit;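 also: parasites exposed to compound for two days anaerobically before the ATP read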
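Anaerobic 48 hrs incubation at 37 deg C of 100 trophozoites/well with test compounds; ATPLite 1-Step luminescence, 15-30 min RT, reports cellular ATP as viability.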
DT40 TDP1 CPT: DT40-hTDP1 cell growth loss with CPT. chicken DT40 Tdp1-/-;hTDP1 cells + 20 nM CPT, ATP luminescence, 48 h. Potency, µM (series often up to 46.2 µM), inactives show at the highest dose activity change, negative = growth inhibition, hits mostly inhibitors. hit rate 12% among 420,000; also: potency is read from the fitted curve at half-maximal effect; nearly all actives have a fitted effect of over 55% in size
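Cell growth measured by CellTiter-Glo luminescence after a minimum 48 h, 37 C compound exposure with 20 nM CPT in Tdp1-knockout DT40 cells stably expressing hTDP1, seeded 400/well; qHTS titration format.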
TDP1 cell noCPT: qHTS for Inhibitors of human tyrosyl-DNA phosphodiesterase 1 (TDP1): qHTS in cells in absence of CPT; Potency, µM (doses to about 46.2 µM), for the others: top-dose activity change, negative = growth inhibition, hits mostly inhibitors; DT40 Tdp1-/- hTDP1 cells, no CPT, ATP luminescence, 48 h; hit rate 15% among 420,000; also: potency is read from the fitted curve at half-maximal effect; nearly all actives have a fitted effect of over 55% in size
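Cells were dispensed at 400 per well, compounds added by pin tool, plates incubated ≥48 hr at 37 °C, then CellTiter-Glo added for 30 min at room temperature before luminescence reading. Line: DT40 Tdp1-/- complemented with hTDP1; camptothecin omitted.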
ELG1 DNA repair: blocks ELG1-dependent DNA repair in HEK293T cells; HEK293T ELG1-luciferase reporter, luminescence, 16 h; DNA damage induced by 5-fluorouridine; Potency, µM (titrated, usually from 46.1 µM), inactives show at the highest dose activity change, negative = inhibition, actives largely listed as inhibitors; hit rate 2.3% among 330,000; also: potency is read from the fitted curve at half-maximal effect; nearly all actives have a fitted effect of over 55% in size
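Reporter activity after DNA damage by 5-fluorouridine is monitored. Compound-treated cells incubate 16 hr at 37 °C, then ONE-Glo is added for 30 min before luminescence reading.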
Numbers without * were called inactive; ? = inconclusive; . = not tested or not shown; ! = not confirmed by another sample. Unless noted, calls follow the shape of the dose curve; as a rule, active = well fitted curve in the direction sought with a large enough effect; inconclusive = small, poorly fitted or top-dose-only effect, or another doubt; inactive = no such curve, though single readings can be large; an effect the other way counts as inactive or inconclusive. % is scaled to controls: 0 for no effect and ±100 for the full control effect.

SMILES | IL-1B inflam inh | TDP1 block | Giardia killer | DT40 TDP1 CPT | TDP1 cell noCPT | ELG1 DNA repair
COCc1[nH]nc2c1C(c1cc(OC)c(O)c(OC)c1)C(C#N)=C(N)O2 (centres undefined) | -7.4 | 3.8% | 9.4 | -24.2% | -6.5% | 18.4µM*
COc1ccccc1NC(=S)NC1CCCCCC1 | -2.8 | 0.0% | 4.3 | ? | 18.4µM* | -5.1%
CCCCCC(O)(c1ccc(OCC)cc1)C(CN1CCOCC1)c1ccccc1 (centres undefined) | -85.3* | . | -7.9 | ? | 16.4µM* | ?
CCOc1ccc(NC(=O)NC(C)c2c(-n3cccc3)sc(C)c2C)cc1 (centres undefined) | . | 9.8% | . | ? | ? | .
COc1ccc(-c2csc(N(C)C(=O)c3ccco3)n2)cc1 | -4.2 | . | -2.5 | -9.4% | -29.8% | ?
CCN(CC)S(=O)(=O)c1ccc(NC(=S)NC(=O)C2CCC2)cc1 | -16.8 | 1.7% | 6.0 | 18.4µM* | ? | ?
O=C(CN1C(=O)S/C(=C\c2ccccc2F)C1=O)NC1C=CS(=O)(=O)C1 (centres undefined) | -70.0* | 1.3% | ? | 14.6µM* | ? | ?
Cc1nnc(SCC(=O)N(Cc2ccccc2)C(C)(C)C)[nH]c1=O | 13.1 | 0.0% | 0.6 | -2.7% | 5.2% | -0.8%
C[C@H](CO)N1C[C@H](C)[C@@H](CN(C)C(=O)C2CC2)OCc2cnnn2CCCC1=O | -0.2 | . | . | 6.4% | 6.2% | .
CCN(CC)S(=O)(=O)c1ccc(NN=C2CCN(C)CC2)c([N+](=O)[O-])c1 | -8.6 | 5.3% | 9.7 | -0.9% | -5.8% | -8.4%
O=C(CN1CCN(C(C(=O)Nc2ccc(F)cc2)c2ccccc2)CC1)NC1CC1 (centres undefined) | -9.2 | -0.4% | -25.3 | -0.9% | 3.5% | 18.0%
COc1ccccc1N=C1NC(=O)/C(=C/c2ccc(N(C)C)cc2)S1 | 4.4 | 8.2% | 19.5 | 2.06µM* | 1.84µM* | ?
Cc1ccc2nc(-c3ccccc3)cc(C(=O)N(C)CC(=O)Nc3ccccc3Br)c2c1 | ? | -0.3% | -10.2 | ? | 25.9µM* | ?
CCCCc1cc(=O)oc2c(C)c(OCc3nn[nH]n3)ccc12 | 7.6 | 4.1% | -23.3 | 23.7% | 0.2% | -0.5%
Cc1ccccc1OCc1n(CC(=O)OC2CC(C)CCC2C(C)C)c2ccccc2[n+]1C (centres undefined) | -96.5*! | 4.6% | -2.2 | 10.3µM* | 2.59µM* | 11.6µM*
CCOC(=O)C1CCN(C2=NC(=O)/C(=C/c3ccc(O)cc3)S2)CC1 | 27.7 | . | 6.0 | ? | 7.31µM* | 6.7%
COCCCNC(=O)Cn1c(=O)nc(-c2ccccc2)c2ccccc21 | . | 1.2% | . | 9.2% | -4.0% | .
O=C(O)c1ccc2cc(-c3ccc(O)c(C45CC6CC(CC(C6)C4)C5)c3)ccc2c1 | . | 13.5% | . | . | . | .
COc1ccc(Cc2nc3ccc(C(=O)N4CCCC4)cc3o2)cc1OC | -0.5 | 1.6% | 21.3 | ? | 20.6µM* | ?
CNc1nc(Cl)nc2ncn(C)c12 | -6.4 | . | -2.3 | 0.0% | -2.2% | .
N#Cc1ccc(CN2CCC3(CC2)CCN(C(=O)c2cc(C(F)(F)F)cc(C(F)(F)F)c2)CC3)cc1 | . | . | . | 23.1µM* | 13µM* | .
COC(=O)Nc1nc(C)c(C(=O)c2ccccc2)s1 | 26.0 | 3.4% | -0.2 | 8.2µM* | 11.6µM* | 0.0%
COc1ccc(NC(=O)N(C)C[C@H]2Oc3c(NC(=O)Nc4ccc5c(c4)OCO5)cccc3C(=O)N([C@H](C)CO)C[C@@H]2C)cc1 | -3.8 | 4.4% | -22.7 | ? | ? | ?
CC(=O)Nc1cccc(-c2ccnc3c2CC(C)(C(=O)Nc2cccc(NS(C)(=O)=O)c2)O3)c1 (centres undefined) | -19.3 | . | . | -6.7% | -27.5% | .
CC(=O)Nc1ccc(OC2=NS(=O)(=O)c3ccccc32)cc1 | . | 2.7% | . | . | . | .
O=S(=O)(NCCSc1nnnn1-c1ccccc1)c1ccc(F)cc1 | . | 7.1% | . | ? | ? | .
